# Rows were chosen to be rich in hits. Some 6% of all compounds tested hit in one or more screens of this group.
# VDR inhibitor = inhibitors of human vitamin D receptor. P11473. VDR-SRC2-3 peptide fluorescence polarization, 2 h. Potency, µM, most hits filed as inhibitors. actives 0.93% (n = 400,000). AID 504847
# Target sequence (P11473 whole entry, looked up): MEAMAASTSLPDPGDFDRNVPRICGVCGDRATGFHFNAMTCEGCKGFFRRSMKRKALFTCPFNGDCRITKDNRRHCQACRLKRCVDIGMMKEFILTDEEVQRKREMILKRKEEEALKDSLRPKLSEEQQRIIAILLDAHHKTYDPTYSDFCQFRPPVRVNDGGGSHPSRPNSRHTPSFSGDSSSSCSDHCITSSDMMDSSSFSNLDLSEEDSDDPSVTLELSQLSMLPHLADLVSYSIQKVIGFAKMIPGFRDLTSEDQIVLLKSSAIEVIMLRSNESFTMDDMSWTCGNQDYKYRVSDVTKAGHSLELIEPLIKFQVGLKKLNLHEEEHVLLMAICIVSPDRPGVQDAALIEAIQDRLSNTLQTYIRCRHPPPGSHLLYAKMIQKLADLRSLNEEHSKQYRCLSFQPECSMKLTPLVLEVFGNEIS
#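 Signal is fluorescence polarization, reporting how far test compounds block the interaction of VDR with the SRC2-3 coregulator peptide after a 2 h room-temperature incubation.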
# PLK1 PBD block = PLK1 (human) polo-box domain binding inhibition | Potency, µM, actives largely listed as inhibitors | P53350 | Plk1 PBD binding of FITC phosphopeptide, fluorescence polarization | actives 2.8% (n = 360,000); also: series mostly up to about 57 µM; nearly all actives have a fitted effect of over 65% in size
# Tau fibril FP = blocks human tau fibril formation measured by polarization | K18 P301L tau heparin fibrillization, Alexa594 FP, 6 h | P10636 | Potency, µM (titrated, usually from 57.7 µM), hits mostly inhibitors | AID 1468 | actives 0.39% (n = 280,000); also: nearly all actives have a fitted effect of over 55% in size
# Target sequence (P10636 561-689 P618L limits assumed): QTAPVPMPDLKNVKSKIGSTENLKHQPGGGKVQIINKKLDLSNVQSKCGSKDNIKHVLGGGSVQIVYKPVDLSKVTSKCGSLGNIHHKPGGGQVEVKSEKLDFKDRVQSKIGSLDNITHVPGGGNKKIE
#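 Quantitative HTS format: compounds meet 15 uM recombinant K18 P301L tau and Alexa 594-tau tracer in 100 mM sodium acetate pH 7; 20 uM heparin triggers fibrillization at 37 C over 6 hr; FP gives the signal.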
# Sfp PPTase inh = inhibitors of Bacillus subtilis Sfp phosphopantetheinyl transferase | Q9F4F7 | Biochemical Sfp PPTase activity, qHTS | Potency, µM, hits mostly inhibitors | actives 3.5% (n = 310,000);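 also: the enzyme is Sfp with the accession as filed and its product quenches rhodamine fluorescence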
#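 Step 1, compound plus 15 nM Sfp-PPTase, 15 min, room temperature. Step 2, add rhodamine-CoA (5 uM) and BHQ-2-YbbR (12.5 uM). Step 3, read 525/598 nm fluorescence at 0 and 30 min.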
# Tau fluor cs = counter-screen for tau fibril formation inhibitors. tau K18 P301L Alexa594 fluorescence, heparin fibrillization. Potency, µM (top dose mostly 57.7 µM). actives 0.93% (n = 280,000). AID 1463; also: nearly all actives have a fitted effect of over 55% in size
#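 Human tau K18 P301L (15 uM unlabeled, 0.24 uM Alexa 594-labeled) in 100 mM sodium acetate pH 7 with 20 uM heparin, 6 hr at 37 C. ThT 30 uM added, 1 hr ambient; Alexa 594 FP and total fluorescence read at 555/632 nm.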
# Tau fibril ThT = blocks human tau fibril formation measured by thioflavin T. P10636. recombinant tau K18 P301L (four-repeat tau fragment), heparin-induced fibrillization, ThT fluorescence. Potency, µM (series often up to 57.4 µM), actives largely listed as inhibitors. actives 2.1% (n = 270,000). AID 1460; also: nearly all actives have a fitted effect of over 55% in size
#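 Tau K18 P301L fragment (15 uM unlabeled plus 0.24 uM Alexa 594-labeled) in 100 mM sodium acetate pH 7 with compound, fibrillization induced by 20 uM heparin for 6 hr at 37 C. Thioflavin T (30 uM) added, fluorescence read after 1 hr (ex 450, em 510 nm).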
# Hits are given with their value; . = inactive; ? = inconclusive; / = no result shown; [ ] = dose if it differs, or a comment. Calls follow the shape of the dose curve; as a rule, active = well fitted curve in the direction sought with a large enough effect; inconclusive = small, poorly fitted or top-dose-only effect, or another doubt; inactive = no such curve, though single readings can be large; an effect the other way counts as inactive or inconclusive.
SMILES,VDR inhibitor,PLK1 PBD block,Tau fibril FP,Sfp PPTase inh,Tau fluor cs,Tau fibril ThT
C=CCOC(=O)c1cc(-c2ccc(/C=C3\C(=O)NC(=O)C(C#N)=C3C)o2)ccc1Cl,25µM,6µM,.,50µM,?,?
Cc1c(C(=O)Nc2ccc(Br)cc2F)sc2ncnc(N(C)C3CCCCC3)c12,.,/,.,/,?,?
COCCNc1nc(C)nc2c1nc(-c1ccccc1)n2CCN(C)C,/,/,.,.,.,.
COc1ccc(-c2cn3cc(C)ccc3n2)cc1OC,.,.,.,.,.,?
CCc1nc2ccc(C(=O)NCc3ccc4c(c3)OCO4)cn2c1N(C)C(=O)Cc1ccccc1,/,.,/,/,/,/
O=C(Cc1ccc(F)cc1)NCC1CCCO1 (stereo not drawn),.,.,.,.,.,.
CCOC(=O)CC1C(=O)NCCN1Cc1ccc(OC)c(OC)c1 (stereo not drawn),.,.,.,.,.,.
CCc1nc2ccc(C(=O)NCCc3c[nH]c4ccccc34)cn2c1N(C)Cc1ccc(N(C)C)cc1,/,.,/,/,/,/
Cc1ccc(NC(=O)c2ccc(NC(=O)N3CCSc4nc(C)cc(C)c43)cc2)c(Cl)c1,.,/,.,/,.,.
CCSc1nc2c(c(-c3ccc(C)o3)c1C#N)CCCC2,.,.,.,?,.,.
Cc1ccc(-n2nc(C)c3c(C(=O)O)cc(C)nc32)cc1,.,/,.,/,.,.
Cc1ccc(-n2nc(C(=O)N3CCN(c4ccccc4F)CC3)c(=O)n(C)c2=O)cc1,.,/,.,/,.,.
O=C(/C=C/c1cccs1)Nc1sc2c(c1C(=O)O)CCCC2,.,.,/,.,/,/
CC(=O)N1[C@H](C)C=C[C@]1(Cc1ccccc1)C(=O)NCc1ccc(C)o1,/,/,.,22µM,.,.
Cn1cc(C(=O)C(=O)NC2CC2)c2ccccc21,.,26.7µM,/,/,/,/
COc1ccc(N2CCC(CNC(=O)Nc3ccc(OC)cc3OC)C2)cc1 (stereo not drawn),.,.,.,.,?,14.1µM
NC(=O)CNc1n[nH]c(=S)[nH]c1=O,.,.,.,79µM,.,.
CCOCCc1nn2c(=O)cc(COC(=O)c3ccc4c(c3)OCO4)nc2s1,.,/,.,/,.,?
S=C(CN1CCCC1=S)N1CCOCC1,.,.,/,/,/,/
O=C(NCc1ccco1)c1cccc(Br)c1,.,.,/,71µM,/,/
CCOc1cccc(CC(=O)N2CCc3c([nH]c4ccccc34)C2c2ccc(C)cc2)c1OCC (stereo not drawn),.,/,.,/,.,.
O=C(CCN1C(=O)/C(=C\c2ccccc2)SC1=S)NCCCN1CCOCC1,.,.,/,.,/,/
CCOC(=O)C1=C(C)N=c2s/c(=C/c3ccc(OCC(=O)O)cc3)c(=O)n2C1c1ccc(SC)cc1 (stereo not drawn),/,/,/,.,/,/
COC(=O)CSc1nnc([C@H](Cc2ccccc2)NC(=O)OC(C)(C)C)o1,.,.,.,.,.,.
CCOC(=O)C1CCCN(C(=O)CC(C)c2ccccc2)C1 (stereo not drawn),.,.,.,.,.,.
SMILES,VDR inhibitor,PLK1 PBD block,Tau fibril FP,Sfp PPTase inh,Tau fluor cs,Tau fibril ThT
C/C(=C\C(=O)OCCCCCCCCC(=O)O)C[C@@H]1OCC(C[C@H]2O[C@H]2[C@@H](C)[C@H](C)O)[C@@H](O)[C@H]1O (stereo partly drawn),.,/,/,.,/,/
CCOc1ccc2nc(NC(=S)NCc3ccccc3)sc2c1,?,27µM,.,?,?,.
CCC1Sc2ccc(S(=O)(=O)CCC(=O)Nc3ccc(C(=O)OC)cc3)cc2NC1=O (stereo not drawn),?,15µM,/,.,/,/
COc1ccc(CN(C)CC(=O)Nc2ccccc2C(=O)NC2CC2)cc1,.,.,/,/,/,/
COc1cc(-c2noc(-c3ccc(NCc4ccco4)c([N+](=O)[O-])c3)n2)cc(OC)c1OC,.,/,.,/,.,.
O=S(=O)(c1ccc(N2CCOCC2)c(Cl)c1)N1CCOCC1,.,.,/,.,/,/
CCN(CC(=O)Nc1ccc(NC(C)=O)cc1)CC(=O)Nc1ccc(Cl)c(Cl)c1,.,.,/,56.2µM,/,/
CC(=O)c1ccccc1OC(=O)c1ccc([N+](=O)[O-])o1,.,?,?,.,.,7.9µM
O=C(Nc1nc(-c2ccccc2)cs1)c1ccccc1NS(=O)(=O)c1ccc(F)cc1,.,27µM,?,.,?,14µM
Cc1ccc(C(=O)NC(C)c2ccc3c(c2)OCO3)s1 (stereo not drawn),?,12µM,.,.,.,.
COc1ccc(-c2nc3cc(C)c(Br)c(C)n3c2Cc2ccsc2)cc1OC,/,.,/,/,/,/
O=C(CSc1nnc(-c2ccccc2F)o1)N1CCNC1=O,.,.,/,/,/,/
CCCCNC(=O)c1nn2c(C(F)(F)F)cc(-c3ccc(OC)cc3)nc2c1Br,.,12µM,/,.,/,/
N#CC1=C(Nc2ccccc2Cl)SC(c2ccncc2)NC1=O (stereo not drawn),/,27µM,/,/,/,/
COc1cccc(CNC(=O)CSc2nc(=O)[nH]c3c2CCCC3)c1,.,/,.,/,.,.
N=C1C(c2ccccc2)=C(O)CN1c1cccc(S(=O)(=O)N2CCOCC2)c1,?,16.8µM,.,.,.,.
O=C(/C(=C/O)N=Nc1ccc(Cl)cc1)c1ccncc1,?,?,.,.,.,20µM
O=C1NC(=O)/C(=C\c2ccccc2OCc2ccccc2)S1,.,?,.,.,.,.
Cc1ccc(C(=O)Nc2sc3c(c2C(=O)O)CCCCC3)o1,.,.,.,.,.,.
COc1ccc(NC(=O)c2c(NCc3ccc(N(C)C)cc3)sc3c2CCC3)cc1,.,/,.,/,?,16µM
C=CCN1C(c2ccc(Br)cc2)=CS/C1=C(/C#N)c1nnc(N2CCOCC2)n1-c1ccccc1,.,.,.,79µM,.,?
CN(C)CCNc1ccc2ncn3c4ccc(O)cc4c(=O)c1c23,.,12µM,/,/,/,/
CN1C(=O)/C(=C/c2coc3ccc(O)cc3c2=O)SC1=S,.,.,.,.,.,?
CCOC(=O)C1CCN(C(=O)CC(C)c2ccccc2)CC1 (stereo not drawn),?,23.8µM,.,.,.,.
Cc1cccc(C(=O)Nc2nnc(S(=O)(=O)N(C)c3ccccc3C)s2)c1,.,/,.,/,?,?
O=[N+]([O-])c1cnc(Sc2ccncn2)s1,22µM,0.67µM,?,?,?,?
CCOc1cc(/C=N/NC(=O)c2ccc(-c3csc(Nc4ccc(C)cc4)n3)cc2)ccc1OCC(=O)O,.,?,.,?,?,2.8µM
Cc1ccc(S(=O)(=O)Nc2ccc3cc([N+](=O)[O-])ccc3c2[N+](=O)[O-])cc1,.,24µM,/,/,/,/
O=C(N/N=C\C=C\c1ccco1)C1COc2ccccc2O1 (stereo not drawn),.,.,.,39.8µM,.,/

# Source: PubChem BioAssay
